From PubChem BioAssay
ADAM10 inh: inhibitors of human ADAM10. O14672. recombinant ADAM10, EDANS/DABCYL FRET peptide cleavage, 3 h. inhibition, % at 7 µM. 0.62% of 370,000 active. AID 720582;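 active = inhibition above a per-campaign cutoff equal to the mean of compounds falling between control-based bounds plus 3 SD, cut at about 20% in these data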;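 note: 0% = DMSO wells while the 100% control is not disclosed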
Target sequence (O14672 214-748 limits assumed): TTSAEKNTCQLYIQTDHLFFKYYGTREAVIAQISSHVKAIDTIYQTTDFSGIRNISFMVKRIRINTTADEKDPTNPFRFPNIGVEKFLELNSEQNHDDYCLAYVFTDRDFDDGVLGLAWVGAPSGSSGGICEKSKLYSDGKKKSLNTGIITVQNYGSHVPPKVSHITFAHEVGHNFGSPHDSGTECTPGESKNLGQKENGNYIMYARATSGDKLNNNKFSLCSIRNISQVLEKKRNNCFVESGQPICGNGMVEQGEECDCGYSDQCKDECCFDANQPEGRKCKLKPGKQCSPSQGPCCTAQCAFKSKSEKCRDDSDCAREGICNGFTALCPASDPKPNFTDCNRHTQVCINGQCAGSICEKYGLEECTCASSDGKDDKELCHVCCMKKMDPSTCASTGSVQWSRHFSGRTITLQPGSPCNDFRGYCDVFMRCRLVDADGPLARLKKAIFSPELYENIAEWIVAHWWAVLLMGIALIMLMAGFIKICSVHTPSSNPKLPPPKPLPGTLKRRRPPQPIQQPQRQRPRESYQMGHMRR
V-ATPase pHluor: regulators of yeast V-ATPase proton transport | 0.37% of 350,000 active | response, % at 10 µM | S. cerevisiae, pHLuorin cytosolic pH fluorescence; in the data active = response mostly above about 7.3%, no sharp cut-off; inactive = mostly below about 5.4%; note: actives read high
ADAM17 inh: inhibits human ADAM17. P78536. recombinant ADAM17, EDANS/DABCYL FRET peptide cleavage. inhibition, % at 6.95 µM. 0.83% of 370,000 active. AID 720648;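 active = inhibition above the mean of compounds lying between control limits plus 3 SD, set per campaign, cut at about 8.5% in these data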;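 note: 0% = DMSO-only wells as the low control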
proKLK7 act: activators of human kallikrein-7 zymogen; P49862; purified proKLK7, EDANS-DABCYL substrate fluorescence; 100% is mature enzyme control, 0% vehicle; activation, % at 7 µM; 0.9% of 370,000 active; AID 652039;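 active = activation above the mean of all tested compounds plus 3 SD, computed per campaign excluding outliers beyond control limits, cut at about 13% in these data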
* marks the source's active call; other numbers are inactive results; i = inactive; x = no result shown. Sampled rows, rich in hits. Any-hit rate of the full collection: about 2.3%.

SMILES | ADAM10 inh | V-ATPase pHluor | ADAM17 inh | proKLK7 act
CC(CCN1CCC(C(O)(c2ccccc2)c2ccccc2)CC1)Oc1ccc(C#N)c(F)c1 (stereo unspecified) | 2 | x | 1 | 0
N/C(=N\OC(=O)COc1ccc(Br)cc1Cl)c1ccccn1 | 12 | 22* | 4 | 1
Cc1ccc(CNc2nc(Cl)c(C#N)s2)cc1 | 1 | 15* | 3 | 0
O=C(c1ccccc1)c1cc(Cl)ccc1N1C(=O)C=CC1=O | -4 | 13* | 2 | 0
N#C/C(=C\c1ccc([N+](=O)[O-])o1)C(=O)Nc1ccc(F)cc1 | -23 | 114* | -11 | 3
CC(C)(C)S(=O)(=O)N1C[C@@H]2C(=C(CCO)C[C@@H]3C(=O)N(c4ccccc4)C(=O)[C@@H]32)[C@H]1CCO | 2 | x | -1 | 0
Cc1ccccc1-n1c(C)nnc1SCC(=O)N(C)C1CCS(=O)(=O)C1 (stereo unspecified) | 0 | 15* | 3 | 0
CCOC(=O)C1=C2c3ccc4ccccc4c3CC(C)(C)N2C(=O)C1=O | -36 | 0 | -11 | 11
CCCC(=O)NC(c1cccc([N+](=O)[O-])c1)c1ccc2cccnc2c1O (stereo unspecified) | 26* | x | 7 | 0
O=C(c1ccc2c(c1)CCN2S(=O)(=O)c1ccccc1)N1CCN(c2ccc(F)cc2)CC1 | 16 | 14* | 4 | 1
O=C(NCCc1ccccc1)OCc1cn(Cc2cc(F)cc(F)c2)nn1 | 0 | x | -3 | 0
CCN1CCN(C(=O)c2ccc(COc3cccc(Cl)c3)o2)CC1 | 7 | -1 | -3 | 0
CC(=O)c1cc(-c2ccc3nonc3c2)c(=O)n2c1CCC2 | -6 | x | 4 | 0
c1ccc(NN(Cc2ccncc2)c2ccccc2)cc1 | 1 | -2 | 0 | 1
CN1C2=N[C@@H](c3ccc4ccccc4c3)CC(=O)N2/C(=C\c2ccccc2)[C@H]1c1ccccc1 | -11 | x | -4 | x
COC(=O)C1=C(C)N(Cc2ccccc2C(F)(F)F)C(=NCC2CC2)NC1c1cccc(F)c1 (stereo unspecified) | 2 | x | 0 | 1
CCCCCCCSc1ncnc2[nH]ncc12 | 19 | -3 | 12* | 0
c1cnc(SCC2CCCCC2)c(-c2nc3ccccc3[nH]2)c1 | -9 | x | -2 | 0
COC(=O)c1nc2n(n1)C(c1cccc(Cl)c1)C1=C(CC(C)(C)CC1=O)N2 (stereo unspecified) | -7 | -3 | 1 | 19*
Cc1ccc(N(CC(=O)NC2CCCCC2)C(=O)Cn2nnc(-c3ccc(C)o3)n2)cc1 | -5 | 13* | -4 | 0
Cc1ccc(S(=O)(=O)N2CCCCC2)cc1NC(=O)c1cc2ccccc2o1 | 0 | 27* | 1 | 0
COC(=O)C(Nc1nccs1)(OC)C(F)(F)F (stereo unspecified) | -2 | 17* | -5 | 0
CC(=O)c1c(C)[nH]c(C(=O)NCc2ccc(Cl)cc2)c1C | -5 | -3 | -5 | 0
C=CCN1C(=O)[C@H](CC(=O)NCCc2ccccc2OC)[C@@]2(C(=O)OCC)CCCC=C12 | 2 | x | -2 | 0
O=C(COC(=O)C12CC3CC(CC(C3)C1)C2)NCc1ccccc1 | -8 | 5 | 2 | 0
SMILES | ADAM10 inh | V-ATPase pHluor | ADAM17 inh | proKLK7 act
COc1cccc(C2c3c(-c4cc(Cl)c(C)cc4O)n[nH]c3C(=O)N2Cc2cccnc2)c1 (stereo unspecified) | 4 | 4 | 1 | 0
CCC1(c2ccc(Cl)cc2)NC(=O)N(Cc2ccc(C(=O)OC)cc2)C1=O (stereo unspecified) | 1 | 13* | 2 | 0
Oc1c(C(Nc2cccc(C(F)(F)F)c2)c2ccncc2)ccc2cccnc12 (stereo unspecified) | 12 | 3 | 45* | 1
CCC(C#Cc1ccccc1)NCc1ccc(OC)cc1OC (stereo unspecified) | 10 | x | 2 | x
C=CCn1c(COc2ccc3c(c2)CCCC3)nnc1SCC(=O)Nc1cccc(SC)c1 | 31* | -2 | 16* | 0
COC(=O)C[C@@H]1CC[C@@H]2[C@@H](COc3ccc(NC(=O)Nc4ccc(F)cc4)cc3C(=O)N2C)O1 | -1 | x | -4 | 0
O=C1C=CC(=O)N1c1ccc2c(c1)Cc1cc(F)ccc1-2 | -35 | 17* | -12 | 0
Oc1ccc(N2CCN(C(c3cccs3)c3nnnn3CCc3ccccc3)CC2)cc1 (stereo unspecified) | 21* | 1 | 2 | 1
CCOCCCNC(=O)c1cc2c(=O)n3cccc(C)c3nc2n1C | -189 | 16* | -47 | 1
O=C(Cn1c(-c2cncs2)nc2ccccc21)N1CCOCC1 | -12 | x | 1 | 0
CCCC[C@H]1C2CC(OC(=O)Nc3ccccc3C(F)(F)F)C(C2)[C@H]2CCCCN21 (stereo partly specified) | -4 | x | -3 | 0
O=C(OCc1nnc(-c2ccc([N+](=O)[O-])cc2)o1)c1ccc(F)c(S(=O)(=O)N2CCOCC2)c1 | -4 | 17* | 2 | 0
CC(C)(C)OC(=O)NCCCC[C@H](NC(=O)c1[nH]cnc1C(=O)N[C@@H](Cc1ccccc1)C(=O)OC(C)(C)C)C(=O)OC(C)(C)C | 1 | 5 | 1 | 0
Cc1ccc(-n2nnnc2SCC(=O)c2c(N)n(C3CC3)c(=O)[nH]c2=O)cc1 | -4 | 748* | 0 | 0
CCOC(=O)c1c(C)[nH]c(C(=O)CSc2ccccc2)c1C | -11 | 14* | -1 | -1
CCCCN1CN2CCc3ccccc3C2CS1(=O)=O (stereo unspecified) | -1 | x | -2 | 0
COc1ccc(-c2cc(C(F)F)n3ncc(C(=O)N4CCN5CCCC5C4)c3n2)cc1 (stereo unspecified) | i | -2 | -159 | 24*
Cc1cc2ccccn2c1C(=O)c1ccc([N+](=O)[O-])o1 | 5 | 11* | 0 | 0
Cc1oc2c(CN(C)C)c(O)ccc2c(=O)c1-c1cscn1 | i | -3 | -252 | 20*
COc1cc2c(cc1OC)CN(CC(=O)Nc1ccc(F)cc1F)CC2 | -10 | 3 | -5 | 1
COc1cc(F)ccc1-c1csc(C(O)c2ccc(F)c(F)c2)n1 (stereo unspecified) | 12 | x | 6 | 0
Cc1cccnc1NC(=S)NC(=O)c1cncc(Br)c1 | -54 | -1 | -20 | 32*
COc1ccccc1-c1c(-c2ccc(OCC(=O)NN)cc2O)n[nH]c1C(F)(F)F | 10 | -1 | 3 | -1
COCC(C)n1c(SCC(=O)Nc2cc(C)on2)nc2ccccc2c1=O (stereo unspecified) | -1 | 1 | -4 | 0
Cc1cccc(N2CN(Cc3cccnc3)CNC2=S)c1 | -8 | 16* | -1 | 0
Cn1c(N)c(C(=O)NCc2ccccc2)sc1=S | -3 | -2 | -3 | 0
O=C(CSc1nc2sc3c(c2c(=O)n1-c1ccc(Cl)cc1)CCCC3)c1ccccc1Cl | -1 | x | 1 | 0
CNc1oc(-c2cccs2)nc1C#N | i | -7 | i | -19
Cc1ccc(NC(=O)c2cc(S(=O)(=O)NCCC3=CCCCC3)ccc2F)cc1F | 25* | 0 | 10* | 0
